# Among all 31,000 compounds or so, about 360 (1.2%) were called active. The sample holds actives, similar compounds and a random draw of the others, so the mix is not that of the screen. No rule for the calls is given here.
# Biological target: DNA-binding protein inhibitor ID-4 (Homo sapiens) (UniProt P47928)
# Test: PubChem AID 624137;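 also: a binder raises fluorescence above local background on the spot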
# Details: small molecule microarray, Flag-ID4 binding, fluorescence F/B
# Chain of DNA-binding protein inhibitor ID-4 (Homo sapiens) (P47928 whole entry, looked up): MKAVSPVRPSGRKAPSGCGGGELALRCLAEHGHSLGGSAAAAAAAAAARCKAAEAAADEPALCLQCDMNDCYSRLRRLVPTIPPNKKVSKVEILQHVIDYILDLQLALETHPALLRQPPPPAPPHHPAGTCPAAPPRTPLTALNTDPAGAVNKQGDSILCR
row,Compound,outcome
1,c1cncc(CNCCc2c[nH]c3ccccc23)c1,active
2,Cc1cc(OCc2cc(C(=O)O)oc2C)c2c3c(c(=O)oc2c1)CCCC3,inactive
3,COc1ccc2[nH]cc(CCNCc3ccc(Br)cc3)c2c1,inactive
4,Cc1ccc(OC(=O)N(C)C[C@@H]2OCc3cnnn3CCCC(=O)N([C@H](C)CO)C[C@@H]2C)cc1,inactive
5,COC(/C=C/CC/C=C/C(=O)O)C(O)C(C)C(O)/C(C)=C/C(C)C(=O)CCCC1CC(=O)NC(=O)C1 (stereo not given),inactive

# From PubChem BioAssay AID624137 (Broad Institute, 2012)
